Records with an inconclusive call do not appear. Unmarked numbers belong to inactive results. Calls come from the whole dose curve.
% is set by controls: 0 for no effect and ±100 for the full control effect.

The nature of this test: p53 small molecule agonists, cell-based qHTS assay with human liver microsomes (AID 1963577).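 Note: p53 response element beta-lactamase reporter cells with liver microsomes plus NADPH.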 The note with it: HCT-116 p53RE-bla with human liver microsomes, ratio, 16 h; series mostly up to 66 µM; activation: at the top concentration. The essentials: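 p53RE-bla cells, 4,000/well, compound added after 5 h, with human liver microsomes 0.5 mg/mL and NADPH 0.5 mg/mL final; 16 h at 37 C, then LiveBLAzer 2 h RT, fluorescence.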
For orientation: qHTS replaces the single test concentration by a dilution series.
As to `OC(c1ccc(F)cc1)(c1cncnc1)c1ccccc1Cl` (stereo not given), the “activation” value was -5.68%.

On to `CCOC(=O)OC1=C(c2cc(C)ccc2C)C(=O)NC12CCC(OC)CC2` (stereo not given), for which the “activation” value is -10.3%.

Consider `C[N+]1(C)[C@@H]2CC[C@H]1CC(OC(=O)C(CO)c1ccccc1)C2` (stereo not given in full), for which the “activation” value is -4.69% [at 30.3 µM].

With `O=CC(Br)(Br)Br`, the “activation” value is 0.597%.

Turning to `Cc1nnc2n1-c1sc(CCC(=O)N3CCOCC3)cc1C(c1ccccc1Cl)=NC2`, the “activation” value was -13.3% [at 30.3 µM].

Consider `CC(Oc1cccc(Cl)c1)C(=O)O` (stereo not given), for which the “activation” value is -5.89%.

Consider `N#CC(CCc1ccc(Cl)cc1)(Cn1cncn1)c1ccccc1` (stereo not given), for which the “activation” value was -9.58%.

For the compound `CCC(CC)(CNC(=O)CCCO)c1cccc(OC)c1`, the “activation” value was 0.41% [at 30.3 µM].

For the compound `CC[C@@H](CO)NC(=O)[C@@H]1C=C2c3cccc4[nH]cc(c34)C[C@H]2N(C)C1`, the “activation” value is -8.73% [at 30.3 µM].

For the compound `CC(C)C(=O)Cl`, the “activation” value is 1.92%.

On to `CN(C)c1ccc(N)cc1`, for which the “activation” value was -1.61%.

`CCOc1ccc(C(C)(C)COCc2cccc(Oc3ccccc3)c2)cc1`: the “activation” value is 0.427%.

As to `O=[Se]=O`, the “activation” value was 15.1% [at 30.3 µM].

Turning to `O=C(N[C@H]1N=C(c2ccccc2F)c2cccc3c2N(CC3)C1=O)c1cc2ccccc2[nH]1`, the “activation” value was -12.6% [at 30.3 µM].

Turning to `N#Cc1cc(I)c(O)c(I)c1`, the “activation” value was -4.96%.

Take `C[C@@H]1CC2=CC(=O)CC[C@@H]2[C@H]2CC[C@@]3(C)[C@@H](CC[C@]3(C)O)[C@@H]21`: the “activation” value is -10.4% [at 30.3 µM].

On to `CC(Cc1ccccc1)NCc1ccccc1Cl` (stereo not given), for which the “activation” value was -0.386% [at 30.3 µM].

For `CC(C)(C)c1ccc(CSc2cnn(C(C)(C)C)c(=O)c2Cl)cc1`, the “activation” value was -3.28%.

For the compound `C=C1C[C@@H]2[C@H](CC[C@]3(C)C(=O)CC[C@@H]23)[C@@]2(C)C=CC(=O)C=C12`, the “activation” value is -9.91% [at 30.3 µM].

With `C=CCOC(C)=O`, the “activation” value was 0.46%.

The values are drawn from PubChem BioAssay (Tox21).
